# Measured values from ChEMBL document CHEMBL3988442, “University of Dundee, Small-Polar-MMV Screening Library” (2021).
# In all, about 85,000 compounds went through this assay and about 440 (0.52%) showed an effect of 50% or more. The sample as a whole holds a higher share of strong results than the screen did.
# Test: In vitro enzyme assay to detect hydrolysis of chlorophenol red-beta-D-[…] directly proportional to the number of Toxoplasma stably expressing beta-galactosidase
# Format: functional, organism-based, Toxoplasma gondii
# Design: scale not given: in the data most compounds retested in dose-response had high values
SMILES,Percent Effect (50 µM),Percent Effect (10 µM)
CC(C)(C(=O)N1CCC(N)CC1)c1cccc(F)c1,80.98%,–
COCC(=O)NCCc1cc(Cl)c2c(c1)OCCO2,-0.1362%,–
CC(=O)N(C)C1CCNCC1,-2.944%,–
CC1CCCN(C(=O)c2cc(O)nc3ccccc23)C1 (stereo not drawn),6.15%,–
NC(=O)c1ccc(CNC2CC2)c(F)c1,-8.127%,–
CCCc1nc(Nc2cccc(C(N)=O)c2)c2c(n1)c(C)nn2CC,–,20.54%
CCN(CCNS(=O)(=O)C1CCOCC1)C(=O)OC(C)(C)C,–,6.938%
COc1ccc(F)c(CN(CCCn2ccnc2)Cc2ccc(C)s2)c1.O=C(O)CC(O)(CC(=O)O)C(=O)O,–,53.53%
COCc1ccc(C(=O)N2CCN(CCS(C)(=O)=O)CC2)cc1,–,-0.2262%
Cc1nn(C)c2c(=O)n(C(C)C)c(NCC3CCCO3)nc12 (stereo not drawn),–,6.206%
CC1CCN(C(=O)CN2CC(c3nc(C4CC4)no3)C2)CC1.O=C(O)C(=O)O,–,-17.41%
Cc1nn(C)c(=O)c2nn(-c3ccc(F)cc3)c(C)c12,–,-17.45%
COc1cccc(CNCc2ccccn2)c1,10.94%,–
CC(=O)N1CCC(c2n[nH]cc2-c2ccnc(N)c2)C1 (stereo not drawn),–,20.34%
Cn1c(C(C)(C)N)nc2ccccc21,4.322%,–
Cc1cncc(C(=O)N2CCCC2C(C)(C)O)c1 (stereo not drawn),98.37%,–
CCN(CC)c1nc(C)cc(C(=O)Nc2cnn(CC)c2)n1,–,-30.04%

SMILES,Percent Effect (50 µM),Percent Effect (10 µM)
O=C(Nc1ccncc1)NC1CCN(c2ccccc2OC(F)F)C1 (stereo not drawn),–,74.41%
Cc1cccc(OCc2ccc(C(=O)N3N=CCC3(O)C(F)(F)F)o2)c1 (stereo not drawn),–,93.63%
Cc1ccc([C@]2(O)CC[C@H]3CN(Cc4ccc(Cl)cc4Cl)C[C@H]32)nc1,–,8.934%
CN(C)C(=O)CNC(CC(F)(F)F)c1ccc(F)cc1 (stereo not drawn),–,4.779%
c1cc(-c2cnccn2)cc(-c2ccn(CCN3CCCC3)n2)c1,–,1.269%
Cc1nc(C)c(C(=O)N2CCCC3(CCOC3)C2)s1 (stereo not drawn),-1.962%,–
O=C(NCCSCc1ccco1)c1cccnc1O,-3.309%,–
CC(N)C(=O)N(C)C1CCOCC1 (stereo not drawn),-25.47%,–
CNC(=O)Cc1noc(CCc2cccc(F)c2)n1,-4.248%,–
CCN(CC)CC(N)=O,-6.066%,–
CCN(Cc1nonc1C)C(=O)Cn1nc(C(F)(F)F)cc1C1CC1,–,53.8%
COc1ccc(C)cc1-c1[nH]c2ccccc2c1C(=O)O,–,55.01%
CCCn1ncc(-c2ccnc(NC3CC(C)(C)NC(C)(C)C3)n2)c1C,–,50.73%
Cc1cnc(NCC(O)CN2CCCCC2)nc1 (stereo not drawn),-5.965%,–
CCCn1cc(-c2ccnc(NC3CCc4ccccc4C3)n2)c(C)n1 (stereo not drawn),–,39.11%
CNCCCNS(=O)(=O)c1ccc(Br)c(C(C)=O)c1,7.594%,–
